Screens (PubChem BioAssay)
Compounds with a hit are over-represented: about 6% of the library has one in this group of screens.
PLK1 PBD block: inhibitors of human PLK1 polo-box domain binding; Plk1 PBD binding of FITC phosphopeptide, fluorescence polarization; Potency, µM, most hits filed as inhibitors; 360,000 tested, 2.8% active; AID 720504; note: series mostly up to about 57 µM; nearly all actives have a fitted effect of over 65% in size
Tau fluor counter: counter-screen for tau fibril formation inhibitors | tau K18 P301L Alexa594 fluorescence, heparin fibrillization | Potency, µM (titrated, usually from 57.7 µM) | 280,000 tested, 0.93% active | AID 1463; note: nearly all actives have a fitted effect of over 55% in size
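Human tau K18 P301L (15 uM unlabeled, 0.24 uM Alexa 594-labeled) in 100 mM sodium acetate pH 7 with 20 uM heparin, 6 hr at 37 C. ThT 30 uM added, 1 hr ambient; Alexa 594 FP and total fluorescence read at 555/632 nm.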
VDR inhibitor: inhibitors of human vitamin D receptor; P11473; VDR-SRC2-3 peptide fluorescence polarization, 2 h; Potency, µM, actives largely listed as inhibitors; 400,000 tested, 0.93% active; AID 504847
Target sequence (P11473 whole entry, looked up): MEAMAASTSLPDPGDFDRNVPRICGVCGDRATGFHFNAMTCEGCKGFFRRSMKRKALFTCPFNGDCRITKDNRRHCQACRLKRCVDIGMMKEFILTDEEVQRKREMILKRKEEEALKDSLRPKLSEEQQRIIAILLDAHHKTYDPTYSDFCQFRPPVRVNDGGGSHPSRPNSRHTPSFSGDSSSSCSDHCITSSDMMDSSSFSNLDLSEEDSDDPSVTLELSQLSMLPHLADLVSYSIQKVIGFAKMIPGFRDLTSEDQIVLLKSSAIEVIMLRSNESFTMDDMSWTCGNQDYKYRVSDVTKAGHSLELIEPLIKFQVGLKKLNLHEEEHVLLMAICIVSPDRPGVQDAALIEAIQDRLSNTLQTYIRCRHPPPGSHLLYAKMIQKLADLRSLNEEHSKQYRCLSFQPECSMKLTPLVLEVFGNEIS
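Two reagent solutions held at 4 deg C in the dark were dispensed, compounds pinned at 23 nl, and the mixture incubated 2 h at room temperature. Read-out: fluorescence polarization of VDR–SRC2-3 peptide binding.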
Sfp inh: blocks B. subtilis Sfp PPTase activity | Biochemical Sfp PPTase activity, qHTS | Q9F4F7 | 310,000 tested, 3.5% active | AID 1490 | Potency, µM, usual class: inhibitors;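 note: the enzyme is Sfp with the accession as filed and its product quenches rhodamine fluorescence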
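Fluorescence-quenching assay with 15 nM Sfp, 5 uM rhodamine-CoA and 12.5 uM BHQ-2-labelled ybbR peptide in pH 7.6 Hepes/MgCl2 buffer. Enzyme was pre-incubated with compound for 15 min at room temperature. Rate was taken from the 30-min fluorescence change (525/598 nm).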
Tau fibril ThT: blocks human tau fibril formation measured by thioflavin T; P10636; recombinant tau K18 P301L, heparin-induced fibrillization, ThT fluorescence; Potency, µM (top dose mostly 57.4 µM), actives largely listed as inhibitors; 270,000 tested, 2.1% active; AID 1460; note: nearly all actives have a fitted effect of over 55% in size
Target sequence (P10636 561-689 P618L limits assumed): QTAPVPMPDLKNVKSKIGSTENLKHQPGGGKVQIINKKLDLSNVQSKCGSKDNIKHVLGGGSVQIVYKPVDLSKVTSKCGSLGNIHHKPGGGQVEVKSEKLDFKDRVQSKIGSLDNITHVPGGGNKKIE
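Using a mix of unlabeled (15 uM) and Alexa 594-labeled (0.24 uM) tau K18 P301L, heparin-triggered fibrillization over 6 hr at 37 C was scored by ThT fluorescence.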
Tau fibril FP: blocks human tau fibril formation measured by polarization; P10636; 280,000 tested, 0.39% active; AID 1468; Potency, µM (series often up to 57.7 µM), actives largely listed as inhibitors; K18 P301L tau heparin fibrillization, Alexa594 FP, 6 h; note: nearly all actives have a fitted effect of over 55% in size
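Steps: dispense K18 P301L tau (15 uM plus 0.24 uM Alexa 594 tracer, final) in pH 7 sodium acetate; add compound; add heparin (20 uM final); incubate 6 hr, 37 C; add ThT (30 uM final); after 1 hr ambient, read FP.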
A number is an active result; 0 = inactive; ? = inconclusive; - = no result given; ! = not active in a repeat; [ ] = another dose, or the depositor's remark. Calls come from the whole dose curve; as a rule, active = well fitted curve in the direction sought with a large enough effect; inconclusive = small, poorly fitted or top-dose-only effect, or another doubt; inactive = no such curve, though single readings can be large; an effect the other way counts as inactive or inconclusive.

SMILES	PLK1 PBD block	Tau fluor counter	VDR inhibitor	Sfp inh	Tau fibril ThT	Tau fibril FP
NS(=O)(=O)c1ccc(N/N=C/c2cn(-c3ccccc3)nc2-c2cccs2)c([N+](=O)[O-])c1	0	?	0	0	2.51µM	0
O=C(O)c1cc(S(=O)(=O)N2CCOCC2)ccc1N1CCCCC1	0	0	0	0	0	0
CC1(C)CC(=O)C2=C(C1)NC1=C(C(=O)c3ccccc31)C2c1ccc(Cl)cc1 (stereo not drawn)	0	?	0	0	?	0
Cc1cc2c(C)nc(N/N=C/c3ccc([N+](=O)[O-])cc3)nc2o1	0	0	0	0	3.2µM	0
O=C(O)C1CSC(c2ccc3c(c2)OCO3)N1 (stereo not drawn)	11µM	0	?	25µM	?	?
O=C1c2cccc3cccc(c23)C(=O)N1c1cccnc1	0	?	0	?	0	13µM
O=C(Cn1sc2ccccc2c1=O)Nc1ccccc1	1.2µM	-	-	-	-	-
O=C(Nc1cc(S(=O)(=O)N2CCOCC2)ccc1N1CCCCC1)c1ccccc1	0	-	0	-	-	-
CC(C)C(Sc1nc(-c2ccccc2)cc(-c2ccccc2)c1C#N)C(=O)O (stereo not drawn)	18.9µM	0	0	0	?	0
Cc1ccc(-n2c(=O)[nH]c3c(C(N)=O)nc(CC(C)C)nc32)cc1	0	0	0	0	0	0
COc1ccc(OC)c(C(=O)c2c(C)oc3cc([N+](=O)[O-])c(O)c([N+](=O)[O-])c23)c1	0	0	0	56µM	13µM	0
Cc1ccc(CN(Cc2ccco2)C(=S)NCC(=O)O)cc1	0	0	0	0	0	0
Oc1cc(Br)ccc1C=Nc1ccc(N2CCCCC2)cc1	0	?	0	0	14.1µM	0
O=C(CCC1CCCC1)N1CCC(N2CCN(c3ccccc3)CC2)CC1	0	0	0	0	?	0
CCn1c(=O)c(-[n+]2ccccc2)c(O)c2ccccc21	0	0	0	12.6µM	0	0
COc1ccc(Cl)cc1NCc1nnc2n1CCCCC2	-	0	0	-	0	0
O=C1c2ccccc2C(=O)c2c(O)ccc(O)c21	-	0	45µM	?	?	?
O=[N+]([O-])c1cccc(-c2nc(NCc3ccccc3)c3ccccc3n2)c1	0	?	0	0	0	?
CCOc1ncccc1C(=O)OCC(=O)c1ccc(F)cc1	17µM	0	?	0	0	0
O=C(Nc1ccccc1C(=O)O)/C(=C/c1ccc(Cl)cc1Cl)NC(=O)c1ccco1	0	-	0	0	-	-
COc1cccc(OC)c1C(=O)Nc1cccc(-c2nc3ccccc3[nH]2)c1	0	0[2.34 µM]	0	0	0	0
CCOC(=O)N1CCN(C(=O)Cn2nc(C)n3nc(-c4ccccc4)cc3c2=O)CC1	0	-	0	0	-	-
COc1ccc(NC(=S)Nc2cccc3ccccc23)cc1OC	0	-	0	0	-	-
CCc1ccccc1NC(=O)c1cn(C)c(=O)c2ccccc12	-	0	0	-	0	0
COc1ccc(-n2ncc(C(=O)N3CCN(c4ccccn4)CC3)c2C2CCN(C(=O)OC(C)(C)C)CC2)cc1	-	0	0	-	0	0
SMILES	PLK1 PBD block	Tau fluor counter	VDR inhibitor	Sfp inh	Tau fibril ThT	Tau fibril FP
COc1ccc2sc(SCCCS(=O)(=O)O)[n+](CCCS(=O)(=O)[O-])c2c1	0	0	?	4.5µM	0	0
Cc1cc2c3c(cccc3n1)C(=O)c1ccccc1-2	-	0	0	0	?	0
CCC(=O)N1CCN(c2ccc(NC(=O)c3ccc(N4CCCC4)c([N+](=O)[O-])c3)cc2)CC1	0	0	0	0	0.63µM	0
CCOc1cccc(-c2c(C(=O)N/N=C(\C)c3ccccn3)nnn2-c2nonc2N)c1	0	-	0	31.6µM	-	-
CCCOc1cc(C)nc(-c2ccccc2O)n1	0	?	0	0	16µM	0
COCC(=O)N1CCC2(CCN(Cc3ccccc3)CC2)CC1	-	-	0	0	-	-
COc1ccc(C2/C(=C(/O)c3ccc(F)cc3)C(=O)C(=O)N2c2ccccn2)cc1OC (stereo not drawn)	12µM	-	?	0	-	-
CC(=O)c1ccc(N2CCN(C(=O)Nc3ccc(Cl)cc3)CC2)cc1	0	0	0	0	0	0
CCOC(=O)C1(Cc2cccc(OC)c2)CCN(C2CCOCC2)CC1	0	0	0	0	13µM	0
COc1cccc(C(=O)NC(=S)Nc2ccc(N(C)C)cc2)c1	0	?	0	?	7.9µM	0
O=C1c2ccccc2C(=O)C12OC2c1ccc(Cl)cc1Cl (stereo not drawn)	0	?	89µM	0	10µM	?
N=C1/C(=C\c2coc3ccc(O)cc3c2=O)C(=O)N=C2SC=CN12	0	?	0	?	13µM	0
O=C(c1cc(-c2ccco2)nc2ccccc12)N1CCN(c2ccc(F)cc2)CC1	0	0	0	25µM	0	0
Cc1nc(N2CCC(C)CC2)c2oc3ccccc3c2n1	0	0	0	0	?	0
O=C(c1ccc(Cl)c(S(=O)(=O)N2CCCC2)c1)N1CCN(c2ccccc2)CC1	13µM	0	32µM	0	0	0
Cc1ccc(S(=O)(=O)n2nc(C)c(C#N)c2N)cc1	26.7µM	0	?	0	0	0
CC1(C)CCCN(C(=O)c2ccc3c(c2NCCO)C(=O)c2ccccc2C3=O)C1	0	?	0	0	14µM	0
COCCn1nnnc1C(c1ccccc1)N1CCN(Cc2ccc3c(c2)OCO3)CC1 (stereo not drawn)	0	0	0	0	0	0
COc1ccc(NC(=O)N2CCCC2C(=O)NCc2cccs2)cc1 (stereo not drawn)	0	-	0	0	-	-
CNCCCC12CCC(c3ccccc31)c1ccccc12	?	0	0	89µM!	0	0
Cc1ccccc1Cc1c(C)nc2c(C(=O)NCc3ccco3)cnn2c1C	0	0	?	50.1µM	?	0
Cc1cc2cc(CCNC(=O)CCc3ccccc3)c(=O)[nH]c2cc1C	0	-	?	0	-	-
O=C1/C(=C/c2cccs2)COc2ccccc21	0	0	?	0	?	0
CN(C)c1ccc2c(-c3ccccc3)c3ccc(=[N+](C)C)cc-3oc2c1	-	-	45µM	?	-	-
COc1cccc(NC(=S)NCCN2CCOCC2)c1	0	0	0	0	0	0
COc1cc(OC)cc(C(=O)Nc2ccc([N+](=O)[O-])cn2)c1	26.7µM	0	?	0	0	0
CCOC(=O)c1c(C)n(OCc2ccccc2)c2ccc3c(no[n+]3[O-])c12	0	0	0	79µM	0	0
CCOC(=O)c1sc(NC(=O)CSc2nc(C)cc(C)n2)c(C#N)c1C	0	0	0	0	0	0
C[n+]1c(-c2ccccc2)cc2c(=Cc3ccccc3)c3ccccc3n21	3.77µM	-	?	-	-	-
CCNc1ccc(C(=O)OCC(=O)N(Cc2ccccc2)C(C)(C)C)cc1[N+](=O)[O-]	0	0	0	0	?	0
